Experimental data as given in the supplement of paper PMC6897291.

Test system: RIVA
Assay: growth inhibition by drug alone (1 - RLU/untreated control) (fraction); higher = stronger inhibition
Conditions: 177Lu-lilotomab satetraxetan 0 ug/ml
Description: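 RIVA (RI-1) ABC-DLBCL cells were pretreated or not for 18 h with 0.5 ug/ml 177Lu-lilotomab satetraxetan (600 MBq/mg), washed and seeded (3000 cells/well) on 384-well plates pre-printed with the Selleck Cambridge Cancer Compound library. Viability was read by RealTime-Glo luminescence on days 3-6 after seeding. Effect = 1 - RLU/mean RLU of the 48 untreated no-drug control wells per plate; Bliss score = (M-E)/(1-Fa).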

SMILES	growth inhibition by drug alone (10 nM, time (day): 3)	growth inhibition by drug alone (10 nM, time (day): 4)	growth inhibition by drug alone (10 nM, time (day): 5)	growth inhibition by drug alone (10 nM, time (day): 6)	growth inhibition by drug alone (100 nM, time (day): 3)	growth inhibition by drug alone (100 nM, time (day): 4)	growth inhibition by drug alone (100 nM, time (day): 5)	growth inhibition by drug alone (100 nM, time (day): 6)
CC(NC(=O)c1ccccc1/N=C/c1c(O)ccc2ccccc12)c1ccccc1 (stereo not given) [Sirtinol]	-0.0251	0.00147	-0.0621	-0.367	-0.00236	-0.00311	-0.00892	-0.099
CC(=O)O[C@H]1C(=O)[C@@]2(C)[C@H]([C@H](OC(=O)c3ccccc3)[C@]3(O)C[C@H](OC(=O)[C@H](O)[C@@H](NC(=O)c4ccccc4)c4ccccc4)C(C)=C1C3(C)C)[C@]1(OC(C)=O)CO[C@@H]1C[C@@H]2O [Paclitaxel (Taxol)]	0.943	0.957	0.965	0.967	0.949	0.962	0.969	0.972
CNC(=O)c1cc(COc2nnc(Nc3ccc(Cl)cc3)c3ccoc23)ccn1 [Telatinib (BAY 57-9352)]	-0.0398	-0.0876	-0.128	-0.281	-0.214	-0.207	-0.212	-0.315
C[C@@H]1C[C@H]2[C@@H]3CCC4=CC(=O)C=C[C@]4(C)[C@@]3(F)[C@@H](O)C[C@]2(C)[C@@]1(O)C(=O)CO [Dexamethasone]	0.0365	0.0468	-0.018	-0.23	-0.0879	-0.051	-0.149	-0.312
CC(=O)O[C@]1(C(C)=O)CC[C@H]2[C@@H]3C=C(C)C4=CC(=O)CC[C@]4(C)[C@H]3CC[C@@]21C [Megestrol Acetate]	-0.0198	-0.0102	-0.107	-0.454	0.0472	0.023	-0.0299	-0.147
